Test results published in ChEMBL document CHEMBL3988442, “University of Dundee, Small-Polar-MMV Screening Library” (2021).
For some of these results: Measured potencies and affinities stand elsewhere.

Tests used:
Set-up in all cases: scale not given: direction of the effect not stated beside the values
[1] = target: Protein translocase subunit SecA (Escherichia coli (strain K12)) (UniProt P10408); experiment: Assay to Identify E. coli SecA ATPase Inhibitors; format: functional; conditions: 30 µM
Protein translocase subunit SecA (Escherichia coli (strain K12)), sequence (P10408 whole entry): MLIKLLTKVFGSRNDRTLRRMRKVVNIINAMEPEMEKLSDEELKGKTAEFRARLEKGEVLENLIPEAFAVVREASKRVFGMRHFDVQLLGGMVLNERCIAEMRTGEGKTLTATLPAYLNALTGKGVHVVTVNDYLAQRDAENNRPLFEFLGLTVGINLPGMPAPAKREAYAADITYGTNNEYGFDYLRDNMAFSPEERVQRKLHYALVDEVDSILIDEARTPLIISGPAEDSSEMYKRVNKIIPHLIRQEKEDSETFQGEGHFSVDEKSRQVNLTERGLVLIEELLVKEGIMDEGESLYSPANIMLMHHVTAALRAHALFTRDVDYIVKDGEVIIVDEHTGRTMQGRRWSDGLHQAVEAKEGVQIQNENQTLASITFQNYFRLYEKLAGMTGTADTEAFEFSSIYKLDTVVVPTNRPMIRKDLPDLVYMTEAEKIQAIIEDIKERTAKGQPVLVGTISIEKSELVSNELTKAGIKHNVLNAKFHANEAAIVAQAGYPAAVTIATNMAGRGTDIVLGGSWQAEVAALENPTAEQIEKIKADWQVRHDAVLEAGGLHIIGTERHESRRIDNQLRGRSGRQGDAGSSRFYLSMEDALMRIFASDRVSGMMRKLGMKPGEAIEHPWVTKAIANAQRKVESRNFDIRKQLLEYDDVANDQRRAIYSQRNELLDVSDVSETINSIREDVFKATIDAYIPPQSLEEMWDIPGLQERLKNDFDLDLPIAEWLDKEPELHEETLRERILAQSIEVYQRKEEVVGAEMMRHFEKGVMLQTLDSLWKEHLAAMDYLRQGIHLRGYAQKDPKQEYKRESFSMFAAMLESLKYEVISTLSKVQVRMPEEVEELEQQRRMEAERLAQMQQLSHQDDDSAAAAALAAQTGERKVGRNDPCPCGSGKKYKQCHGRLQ

[2] = target: T1, Ubiquitin-activating enzyme e1, putative (Leishmania donovani (strain BPK282A1)) (UniProt E9BSI1); experiment: Leishmania donovani Ubiquitin Activating Enzyme (LdE1); format: functional; conditions: 30 µM
T1 sequence (whole entry): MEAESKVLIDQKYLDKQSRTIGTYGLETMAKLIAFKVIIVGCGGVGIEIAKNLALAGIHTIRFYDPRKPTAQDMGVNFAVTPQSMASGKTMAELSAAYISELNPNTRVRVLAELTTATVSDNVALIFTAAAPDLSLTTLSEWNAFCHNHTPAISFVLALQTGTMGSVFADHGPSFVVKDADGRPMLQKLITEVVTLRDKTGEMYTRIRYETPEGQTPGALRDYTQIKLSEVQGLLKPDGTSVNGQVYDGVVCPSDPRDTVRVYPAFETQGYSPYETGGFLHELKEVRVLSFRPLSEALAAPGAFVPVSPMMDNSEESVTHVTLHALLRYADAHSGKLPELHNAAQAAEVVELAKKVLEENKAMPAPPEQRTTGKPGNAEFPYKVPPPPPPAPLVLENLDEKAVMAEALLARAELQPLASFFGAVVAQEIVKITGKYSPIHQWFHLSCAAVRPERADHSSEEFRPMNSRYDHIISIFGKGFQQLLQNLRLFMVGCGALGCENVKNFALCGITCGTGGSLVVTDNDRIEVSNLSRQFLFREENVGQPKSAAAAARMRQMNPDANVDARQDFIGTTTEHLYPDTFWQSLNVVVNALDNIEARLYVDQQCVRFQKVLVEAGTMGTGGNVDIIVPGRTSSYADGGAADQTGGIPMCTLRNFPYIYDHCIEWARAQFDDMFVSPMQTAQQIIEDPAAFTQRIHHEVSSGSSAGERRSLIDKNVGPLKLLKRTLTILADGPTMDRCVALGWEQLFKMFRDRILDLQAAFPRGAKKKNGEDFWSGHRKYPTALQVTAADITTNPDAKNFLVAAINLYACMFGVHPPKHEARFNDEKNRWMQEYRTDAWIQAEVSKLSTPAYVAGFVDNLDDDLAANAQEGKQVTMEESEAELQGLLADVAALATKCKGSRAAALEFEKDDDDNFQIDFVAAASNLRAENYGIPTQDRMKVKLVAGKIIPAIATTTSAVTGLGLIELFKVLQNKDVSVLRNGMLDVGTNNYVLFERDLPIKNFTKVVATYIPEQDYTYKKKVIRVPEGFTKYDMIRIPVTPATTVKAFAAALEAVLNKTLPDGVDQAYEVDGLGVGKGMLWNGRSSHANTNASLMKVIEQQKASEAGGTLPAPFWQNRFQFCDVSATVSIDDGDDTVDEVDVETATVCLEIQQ

[3] = target: Sialic acid-binding Ig-like lectin 9 (Homo sapiens) (UniProt Q9Y336); experiment: Hs-Siglec9 ALPHAscreen SOP 20170721; conditions: 10 µM
Sialic acid-binding Ig-like lectin 9 (Homo sapiens), sequence (Q9Y336 whole entry): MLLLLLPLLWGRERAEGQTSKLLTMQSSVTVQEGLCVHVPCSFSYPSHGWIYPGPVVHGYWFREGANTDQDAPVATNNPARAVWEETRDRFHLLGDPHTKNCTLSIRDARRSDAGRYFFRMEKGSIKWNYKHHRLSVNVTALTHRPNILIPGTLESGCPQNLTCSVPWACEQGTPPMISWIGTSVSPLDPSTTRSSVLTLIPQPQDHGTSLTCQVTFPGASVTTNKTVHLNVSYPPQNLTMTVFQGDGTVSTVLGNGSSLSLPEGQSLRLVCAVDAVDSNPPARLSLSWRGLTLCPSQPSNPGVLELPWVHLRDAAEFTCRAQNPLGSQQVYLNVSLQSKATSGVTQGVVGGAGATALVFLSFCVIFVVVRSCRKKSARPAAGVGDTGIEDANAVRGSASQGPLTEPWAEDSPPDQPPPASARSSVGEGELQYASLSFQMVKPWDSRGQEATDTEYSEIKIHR

Trypanosoma cruzi = experiment: Trypanosoma cruzi phosphomannomutase and mannose-1-phosphate guanylyltransferase assay; format: functional; conditions: 10 µM
[4] = target: T2, Arginase-2, mitochondrial (Homo sapiens) (UniProt P78540); experiment: in vitro enzyme assay to detect the production of urea directly proportional to the activity of Arginase II; format: functional; conditions: 33.3 µM; further: in the data most compounds retested in dose-response had high values
T2 sequence (whole entry): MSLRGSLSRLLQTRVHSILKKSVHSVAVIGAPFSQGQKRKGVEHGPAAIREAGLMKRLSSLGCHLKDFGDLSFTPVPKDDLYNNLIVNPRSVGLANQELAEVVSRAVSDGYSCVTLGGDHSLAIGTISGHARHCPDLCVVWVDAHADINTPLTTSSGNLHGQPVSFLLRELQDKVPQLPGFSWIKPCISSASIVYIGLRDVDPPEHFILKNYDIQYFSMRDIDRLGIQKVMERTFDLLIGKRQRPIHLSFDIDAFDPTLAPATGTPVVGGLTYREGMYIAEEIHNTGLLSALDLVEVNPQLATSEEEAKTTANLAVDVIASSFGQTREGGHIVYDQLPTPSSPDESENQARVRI

[5] = target: T3, Proteasome subunit beta (Trypanosoma cruzi) (UniProt O96673); experiment: Trypanosoma cruzi proteasome chymotrypsin-like activity (TcProtChymo) assay.; further: in the data most compounds retested in dose-response had high values; format: functional; conditions: 9.37 µM
T3 sequence (whole entry): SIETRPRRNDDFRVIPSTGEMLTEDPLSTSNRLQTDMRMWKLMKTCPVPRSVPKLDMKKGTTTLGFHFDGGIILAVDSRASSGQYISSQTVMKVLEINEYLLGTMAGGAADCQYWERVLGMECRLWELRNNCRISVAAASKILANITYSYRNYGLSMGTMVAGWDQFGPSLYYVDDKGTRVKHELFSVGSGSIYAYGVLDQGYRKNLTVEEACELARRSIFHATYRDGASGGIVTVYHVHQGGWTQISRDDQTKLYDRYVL

Homo sapiens = organism: Homo sapiens; experiment: To identify inhibition of the IFN signalling (Jak-Stat) pathway via expression of an eGFP reporter gene under the control of an IFN-stimulated response element (ISRE) containing MxA promoter.; format: functional; conditions: 30 µM
[6] = target: T4, Tyrosyl-tRNA synthetase, putative (Trypanosoma cruzi (strain CL Brener)) (UniProt Q4DSP6); experiment: Trypanosoma cruzi tyrosyl tRNA synthetase (TcYRS) _High Tyrosine SOP; format: functional; conditions: 30 µM; further: in the data most compounds retested in dose-response had high values
T4 sequence (whole entry): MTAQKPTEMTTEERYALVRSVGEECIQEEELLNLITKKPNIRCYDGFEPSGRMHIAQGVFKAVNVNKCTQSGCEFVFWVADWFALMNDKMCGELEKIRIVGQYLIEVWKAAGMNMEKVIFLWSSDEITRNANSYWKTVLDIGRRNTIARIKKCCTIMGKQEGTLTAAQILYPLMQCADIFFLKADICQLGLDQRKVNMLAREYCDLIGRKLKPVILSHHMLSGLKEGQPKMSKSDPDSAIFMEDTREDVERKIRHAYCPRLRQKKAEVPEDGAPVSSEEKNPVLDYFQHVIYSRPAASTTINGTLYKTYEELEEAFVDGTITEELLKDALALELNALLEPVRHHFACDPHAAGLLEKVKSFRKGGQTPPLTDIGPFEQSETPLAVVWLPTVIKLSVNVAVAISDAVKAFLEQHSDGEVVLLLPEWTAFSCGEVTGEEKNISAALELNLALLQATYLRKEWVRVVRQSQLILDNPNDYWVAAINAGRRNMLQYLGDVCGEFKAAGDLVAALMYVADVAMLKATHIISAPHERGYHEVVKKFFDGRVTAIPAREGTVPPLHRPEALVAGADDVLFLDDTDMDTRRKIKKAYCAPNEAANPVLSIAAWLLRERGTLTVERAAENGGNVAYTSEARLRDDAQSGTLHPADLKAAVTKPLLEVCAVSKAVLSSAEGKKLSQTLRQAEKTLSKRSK

[7] = target: T4, Tyrosyl-tRNA synthetase, putative (Trypanosoma cruzi (strain CL Brener)); experiment: Trypanosoma cruzi tyrosyl tRNA synthetase (TcYRS) SOP; format: functional; conditions: 30 µM
[8] = target: Chromo domain-containing protein 1 (Saccharomyces cerevisiae (strain ATCC 204508 / S288c) (Baker's yeast)) (UniProt P32657); experiment: ScCHD-1 Enzyme Inhibition Assay; format: functional; conditions: 30 µM; further: in the data most compounds retested in dose-response had high values
Chromo domain-containing protein 1 (Saccharomyces cerevisiae (strain ATCC 204508 / S288c) (Baker's yeast)), sequence (P32657 whole entry, the tested form may be a part): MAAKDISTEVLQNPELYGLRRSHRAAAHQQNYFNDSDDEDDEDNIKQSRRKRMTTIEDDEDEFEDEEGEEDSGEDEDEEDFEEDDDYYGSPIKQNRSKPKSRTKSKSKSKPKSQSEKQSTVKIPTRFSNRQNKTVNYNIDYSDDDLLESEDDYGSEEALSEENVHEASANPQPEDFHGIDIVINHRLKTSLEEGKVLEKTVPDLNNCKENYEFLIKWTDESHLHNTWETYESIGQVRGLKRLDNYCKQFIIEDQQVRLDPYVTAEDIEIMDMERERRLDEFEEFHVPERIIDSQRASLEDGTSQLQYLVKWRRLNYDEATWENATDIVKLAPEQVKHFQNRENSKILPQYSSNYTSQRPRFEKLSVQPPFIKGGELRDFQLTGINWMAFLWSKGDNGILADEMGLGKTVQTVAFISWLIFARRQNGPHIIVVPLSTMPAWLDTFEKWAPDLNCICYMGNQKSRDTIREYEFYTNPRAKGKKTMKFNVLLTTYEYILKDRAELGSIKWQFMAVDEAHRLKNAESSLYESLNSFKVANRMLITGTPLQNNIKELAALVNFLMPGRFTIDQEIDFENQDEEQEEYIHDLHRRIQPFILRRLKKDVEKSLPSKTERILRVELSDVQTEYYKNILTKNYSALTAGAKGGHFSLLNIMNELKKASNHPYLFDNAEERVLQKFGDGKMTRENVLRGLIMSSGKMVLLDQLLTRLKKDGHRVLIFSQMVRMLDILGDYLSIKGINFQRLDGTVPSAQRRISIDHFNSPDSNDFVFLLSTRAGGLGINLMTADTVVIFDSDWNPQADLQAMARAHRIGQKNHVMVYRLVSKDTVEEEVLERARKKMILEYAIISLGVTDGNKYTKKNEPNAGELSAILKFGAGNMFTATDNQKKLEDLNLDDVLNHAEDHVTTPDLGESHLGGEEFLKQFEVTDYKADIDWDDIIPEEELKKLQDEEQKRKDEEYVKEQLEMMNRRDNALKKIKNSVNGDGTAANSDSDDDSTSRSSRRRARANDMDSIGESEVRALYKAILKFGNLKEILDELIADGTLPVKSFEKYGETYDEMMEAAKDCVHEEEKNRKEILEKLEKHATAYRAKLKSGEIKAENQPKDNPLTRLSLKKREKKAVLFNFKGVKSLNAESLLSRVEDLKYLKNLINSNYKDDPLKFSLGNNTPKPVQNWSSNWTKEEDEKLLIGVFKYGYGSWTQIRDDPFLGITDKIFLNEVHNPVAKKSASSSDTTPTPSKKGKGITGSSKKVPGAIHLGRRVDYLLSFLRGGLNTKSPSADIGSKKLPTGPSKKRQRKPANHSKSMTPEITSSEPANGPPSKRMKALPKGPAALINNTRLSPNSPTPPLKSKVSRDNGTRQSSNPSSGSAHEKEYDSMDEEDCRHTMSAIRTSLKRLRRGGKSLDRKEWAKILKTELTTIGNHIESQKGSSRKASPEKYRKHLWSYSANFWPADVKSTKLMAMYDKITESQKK

SMILES | Percent Effect [1] | Percent Effect [2] | Percent Effect [3] | Percent Effect (Trypanosoma cruzi) | Percent Effect [4] | Percent Effect [5] | Percent Effect (Homo sapiens) | Percent Effect [6] | Percent Effect [7] | Percent Effect [8]
Cc1cc(-c2cnn(CCNC(=O)C3CC3)c2C2CC2)on1 | -4.16% | 4% | -5.41% | -1.77% | -1.77% | 5.91% | 17.8% | -3.17% | 0% | -25.2%
CCc1ccc(S(=O)(=O)N2CCC3(CC(C(=O)NC)=NO3)C2)cc1 (stereo not given) | -3.25% | 1.3% | 3.29% | 5.36% | -4.05% | 4.68% | -7.8% | 1.58% | 5.13% | 0.139%
CCN1CCN(CC(C)(O)c2cccc(C(F)(F)F)c2)CC1 (stereo not given) | -5.15% | 5.2% | 14.6% | -3.92% | -3.48% | 0.175% | -14.6% | 2.94% | -2.35% | -0.754%
CCNC(=O)N1CCN(C(=O)c2cc(Cl)cc3cccnc23)CC1 | -1.06% | 0% | 3.31% | -1.03% | 3.28% | 7.93% | 6.48% | -0.478% | -1.21% | 2.64%
c1ccc(-c2cnc(CNC3CCCN(c4cccnn4)C3)o2)cc1 (stereo not given) | -1.65% | -23.1% | 5.28% | 6.48% | 1.23% | 0.0853% | 7.96% | 14.8% | 22.9% | -1.17%
CC(C)(C)c1cn2nc(N3CCC[C@@H]3CO)sc2n1 | -2.65% | 10.3% | -1.69% | -0.282% | 2.87% | 6.57% | 2.26% | 2.39% | 13.2% | -0.0525%
CN(Cc1ccc2c(c1)OCCO2)C(=O)Cn1ccccc1=O | -0.175% | 13.3% | 1.7% | -5.02% | 5.76% | 19.8% | 3.52% | 2.63% | 7.69% | -7.25%
CN1CCCC2(CCN(C(=O)CCn3cncn3)C2)C1=O (stereo not given) | -9.37% | 2.7% | 4.1% | 4.17% | 5.94% | 12% | -0.496% | 4.79% | 19.5% | -0.366%
CCn1cc(S(=O)(=O)N(C)Cc2c(Br)cnn2CC)c(C)n1 | 8.78% | 12% | -0.969% | -3.55% | 3.54% | 16.6% | 20.6% | 3.17% | 7.5% | -17.9%
CC(C)n1ccnc1C1CCN(C(=O)C2COc3ccccc3O2)CC1 (stereo not given) | -9.12% | 5.41% | 10.4% | 7.08% | 12.9% | 13.2% | -5.55% | 7.98% | 14.6% | -3.02%
